Structures are written as SMILES. Records with an inconclusive call do not appear. A number with no mark means an inactive call. Calls follow the shape of the dose curve; as a rule, active = well fitted inhibition curve with a large enough effect in the signal ratio, with a control signal flat (not every such curve was filed as active); inconclusive = small, poorly fitted or top-dose-only effect, or effect the other way, or a change in a side signal; inactive = flat fitted curve, though single readings scatter; the % refers to the signal ratio.
% is scaled to controls: 0 for no effect and ±100 for the full control effect.

The target in the test is Glucocorticoid receptor (Homo sapiens) (UniProt P04150). Description: qHTS assay for small molecule antagonists of glucocorticoid receptor signaling (AID 588533). The note with it: HeLa MMTV-bla, GRE beta-lactamase ratio, antagonist mode, 18 h; series mostly up to 76.8 µM; activity change, negative = inhibition: at the top concentration. From the text: NIH Chemical Genomics Center [NCGC] U.S. Environmental Protection Agency [EPA] National Institutes of Environmental Health Sciences [NIEHS] National Toxicology Program [NTP] NCGC Assay Overview The Glucocorticoid receptor (GR), a nuclear receptor subfamily member and its natural ligands includes […] etc. The GR is a validated drug target for inflammation. GR ligands such as dexamethasone are clinically available as anti-inflammatory drugs. Glucocorticoids implicate a role in carbohydrate, protein and lipid metabolisms and programmed cell death. They are also a component of many chemotherapy regimens for the treatment of leukemias, lymphomas, and myelomas because of their role in the induction of apoptosis.
Sequence of Glucocorticoid receptor (Homo sapiens) (P04150 whole entry, looked up): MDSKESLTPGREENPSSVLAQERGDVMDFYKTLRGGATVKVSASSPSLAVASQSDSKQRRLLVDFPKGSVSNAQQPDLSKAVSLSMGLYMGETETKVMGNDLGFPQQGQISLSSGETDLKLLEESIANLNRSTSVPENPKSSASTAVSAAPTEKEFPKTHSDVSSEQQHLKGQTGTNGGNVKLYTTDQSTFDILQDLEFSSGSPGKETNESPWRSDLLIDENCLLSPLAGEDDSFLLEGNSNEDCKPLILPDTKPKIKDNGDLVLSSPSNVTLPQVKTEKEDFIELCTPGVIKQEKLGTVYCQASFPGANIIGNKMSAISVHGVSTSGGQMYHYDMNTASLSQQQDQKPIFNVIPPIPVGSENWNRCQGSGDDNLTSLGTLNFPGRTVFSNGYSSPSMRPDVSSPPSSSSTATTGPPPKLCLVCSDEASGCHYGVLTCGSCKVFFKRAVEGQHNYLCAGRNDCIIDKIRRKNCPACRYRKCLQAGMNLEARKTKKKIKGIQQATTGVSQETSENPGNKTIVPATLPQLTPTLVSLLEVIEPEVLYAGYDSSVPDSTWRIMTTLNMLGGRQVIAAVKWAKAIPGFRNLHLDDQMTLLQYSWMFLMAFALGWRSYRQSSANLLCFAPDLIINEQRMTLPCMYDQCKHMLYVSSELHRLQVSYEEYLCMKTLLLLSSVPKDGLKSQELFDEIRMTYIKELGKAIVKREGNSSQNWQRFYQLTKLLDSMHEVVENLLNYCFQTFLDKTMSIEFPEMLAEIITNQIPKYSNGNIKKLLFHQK
NCGC Assay Protocol Summary Using a beta-lactamase reporter-gene under control of glucocorticoid response element (GRE), a cell-based assay [CellSensor MMTV-bla HeLa cell line assay developed by Invitrogen] was used to measure GR ligands signaling. CellSensor MMTV-bla HeLa cells were used with assay medium containing 1% charcoal/dextran treated FBS, 0.1 mM NEAA, 1 mM sodium pyruvate and 25mM HEPES. The assay was performed in clear bottom black Greiner 1536-well plates. Library compounds were measured for their ability to inhibit the reporter gene activity. Compounds were screened in a titration series in 1536-well format. […] Data was normalized relative to Dexamethasone control (2 nM, 100%), and DMSO only wells (basal, 0%). Concentration-response titration points for each compound were fitted to the Hill equation yielding concentrations of half-maximal inhibition (IC50) and maximal response (efficacy) values. qHTS protocol for GR beta-lactamase assay in antagonist mode [Step] [Parameter] [Value] [Description] 1. Reagent; 5 uL; 1500 cells/well 2. Incubation; 37 C for 3-5 hrs 3. Compounds; 23 nL; 0.59 nM to 92 uM 4. […] Agonist (Stimulator); 1uL; Dexamethasone at 2 nM (final) concentration 6. Incubation; 37 C for 18 hrs 7. Detection reagent; 1 uL of CCF4-dye 8. Incubation; RT for 2 hrs 9. Detection; Fluorescence; Envision plate reader
For the compound `CCCCCCCCCCCCCCCCCCN`, the “activity change, negative = inhibition” value is -8.21%. On to `Nc1cc(Cl)nc(C(=O)O)c1Cl`, for which the “activity change, negative = inhibition” value is 7.4%. For `O=C(O)CCCCCCCCCCC(=O)O`, the “activity change, negative = inhibition” value is -2.78%.

For the compound `Cn1c(=O)[nH]c(=O)n(C2CCCCC2)c1=O`, the “activity change, negative = inhibition” value was 5.26%. With `C=C(C)C(=O)OCCOCCOCCOC(=O)C(=C)C`, the “activity change, negative = inhibition” value was -23.1%. `C=C(C)C(=O)OCCOC(=O)C(=C)C`: the “activity change, negative = inhibition” value is -8.51%.

`CC1COCc2cc3c(cc21)C(C)(C)C(C)C3(C)C` (stereo not given): the “activity change, negative = inhibition” value is 26.9%. In the case of `CCCCOC(=O)/C=C\C(=O)OCCCC`, the “activity change, negative = inhibition” value was 4.56%.

Consider `Cc1ccc(Cl)cc1Cl`, for which the “activity change, negative = inhibition” value was 7.56%.

Turning to `C=CC(=O)OCC(C)OCC(C)OCC(C)OC(=O)C=C` (stereo not given), the “activity change, negative = inhibition” value was -8.53%. `CS(=O)(=O)c1ccc(Cl)cc1`: the “activity change, negative = inhibition” value is -0.707%.

`O=C(Cl)c1cccc(C(=O)Cl)c1`: the “activity change, negative = inhibition” value was -1.51%. The figure for `O=C(OCC1CCC2OC2C1)C1CCC2OC2C1` (stereo not given) is -5.23%; for `O=C(Cl)c1ccc(C(=O)Cl)cc1` it is -1.95%; for `CCCCCCCC/C=C\CCCCCCCCO` it is -17.7%. For `CC(=O)CC(=O)Nc1ccc(C)cc1C`, the “activity change, negative = inhibition” value is -0.0437%. The result for `CC1(C)C(=O)N(Br)C(=O)N1Br` reads -6.94%. Take `CC(=O)Nc1ccc(N=Nc2cc(C)ccc2O)cc1`: the “activity change, negative = inhibition” value is 11.2%. As for `C=C(C)C(=O)OCCCCCCCCCCCC`, the “activity change, negative = inhibition” value is 4.05%. Consider `CC(=O)OC1CCC(C(C)(C)C)CC1` (stereo not given), for which the “activity change, negative = inhibition” value is -6.54%. Turning to `c1ccc2c(c1)Cc1ccccc1-2`, the “activity change, negative = inhibition” value was -0.936%. As for `CC(C)(C)C1CCC(O)CC1` (stereo not given), the “activity change, negative = inhibition” value was -5.82%. The result for `COCCOCCOCCOC` reads 4.62%. The result for `CCOC(=O)C1=NN(c2ccc(Cl)cc2Cl)C(C)(C(=O)OCC)C1` (stereo not given) reads -1.35%; that for `C1CCC2(CCCCO2)OC1`, 11.5%; that for `CCCCNS(=O)(=O)c1ccccc1`, 1.05%. Take `CS(C)=O`: the “activity change, negative = inhibition” value is -5.68% [at 54 mM]. Regarding `CCOC(=O)C(C)Oc1ccc(Oc2nc3ccc(Cl)cc3o2)cc1` (stereo not given), the “activity change, negative = inhibition” value was -16.5%. In the case of `C=CCCCCCCCCCCCC`, the “activity change, negative = inhibition” value was 15.9%.

Turning to `CC1(C)[C@@H]([C@@H](Br)C(Br)(Br)Br)[C@H]1C(=O)O[C@H](C#N)c1cccc(Oc2ccccc2)c1`, the “activity change, negative = inhibition” value was -6.02%. The figure for `CC(C)(C)c1cccc(C(C)(C)C)c1O` is -8.86%; for `COC(=O)c1c(Cl)nn(C)c1S(=O)(=O)NC(=O)Nc1nc(OC)cc(OC)n1` it is -8.25%.

In the case of `O=C(Cl)c1cc(Cl)cc(Cl)c1`, the “activity change, negative = inhibition” value is -0.406%.

As to `CCCCCCCCC(=O)O`, the “activity change, negative = inhibition” value was -3.65%. For the compound `CCCCCCCCCCCCCCCCCC(N)=O`, the “activity change, negative = inhibition” value is 18.2%. Regarding `CC(C)CCCCOC(=O)c1ccccc1C(=O)OCCCCC(C)C`, the “activity change, negative = inhibition” value is 0.633%. Take `CC(C)C(=O)OCC(C)(C)C(O)C(C)C` (stereo not given): the “activity change, negative = inhibition” value is -0.101%.

In the case of `CCCCCCCCCCCCCc1ccccc1`, the “activity change, negative = inhibition” value is -10.9%.

As to `CCOCCOCCOCC`, the “activity change, negative = inhibition” value is 7.24%. Take `O=C1CCCC/C=C/CCCCCCCCCO1`: the “activity change, negative = inhibition” value is 10.8%.

The values are drawn from PubChem BioAssay (NCATS).
